Reference: PubChem BioAssay (EPA / NIEHS)
Inconclusive results are not listed. Activity calls are given as the source filed them. Rule for the calls, unless noted: active = hit-call score of the fitted dose curve at least 0.9, where 1 is the maximum; inconclusive = response in the unintended direction; inactive = score below 0.9.

Legend:
[1] = Tanguay_ZF_120hpf_PE_legacy: (Legacy) Oregon State University Tanguay Lab 120 Hour Post-fertilization zebrafish Assay for Pericardial Edema (AID 2283640);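 for AC50: potency for increased incidence of pericardial edema versus DMSO baseline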
Outline: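 Zebrafish larvae are exposed from early development to 120 hpf at 28C, with 0.64% DMSO final. Each surviving larva receives a yes/no pericardial edema call by brightfield imaging, analysed relative to the DMSO baseline.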

[2] = Tanguay_ZF_120hpf_BRAI_legacy: (Legacy) Oregon State University Tanguay Lab 120 Hour Post-fertilization zebrafish Assay for Brain Malformation (AID 2283641)
Outline: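 Static exposure of staged wild-type embryos until 120 hpf, kept at 28C with light excluded and final DMSO of 0.64% (vol/vol). Presence or absence of brain malformation was noted under brightfield; mortality precluded scoring.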

[3] = Tanguay_ZF_120hpf_SOMI_legacy: (Legacy) Oregon State University Tanguay Lab 120 Hour Post-fertilization zebrafish Assay for Somite Malformation (AID 2283647)
Outline: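 Somitogenesis defects are recorded as binary calls in whole larvae at 120 hpf after continuous static chemical exposure starting at 6 hpf in dechorionated 5D embryos. DMSO serves as negative control and baseline.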

[4] = Tanguay_ZF_120hpf_PFIN_legacy: (Legacy) Oregon State University Tanguay Lab 120 Hour Post-fertilization zebrafish Assay for Pectoral Fin Malformation (AID 2283648);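 note: each larva judged yes or no for fin defect by brightfield with dead larvae skipped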
Outline: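 Binary pectoral fin malformation call at 120 hpf by brightfield microscopy; 5D wild-type zebrafish, chorion removed at 4 hpf, one embryo per well from 6 hpf, static exposure at 28C; DMSO (0.64% final) as baseline.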

[5] = Tanguay_ZF_120hpf_CFIN_legacy: (Legacy) Oregon State University Tanguay Lab 120 Hour Post-fertilization zebrafish Assay for Caudal Fin Malformation (AID 2283649)
Outline: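 Single dechorionated 5D wild-type embryos are dosed at 6 hpf (final DMSO 0.64%) and held statically at 28C. Caudal fin malformation is recorded as present or absent at 120 hpf under brightfield, excluding dead embryos.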

[6] = Tanguay_ZF_120hpf_PIG_legacy: (Legacy) Oregon State University Tanguay Lab 120 Hour Post-fertilization zebrafish Assay for Pigmentation Malformation (AID 2283650)
Outline: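 Brightfield scoring of pigmentation malformation at 120 hpf, recorded as binary present/absent per larva. Exposure: dechorionated 5D wild-type embryos, one per well, static from 6 hpf at 28C, final DMSO 0.64% (vol/vol). Dead embryos not scored.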

[7] = Tanguay_ZF_120hpf_CIRC_legacy: (Legacy) Oregon State University Tanguay Lab 120 Hour Post-fertilization zebrafish Assay for Circulatory Malformation (AID 2283651)
Outline: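 Binary circulatory malformation call at 120 hpf by brightfield imaging of zebrafish larvae; chorion removed at 4 hpf, static exposure from 6 hpf in sealed dark plates at 28C, final DMSO 0.64%; non-mortality endpoints skipped if embryo died.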

[8] = Tanguay_ZF_120hpf_TRUN_legacy: (Legacy) Oregon State University Tanguay Lab 120 Hour Post-fertilization zebrafish Assay for Truncated Body (AID 2283655)
Outline: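 Single dechorionated zebrafish embryos received test chemical from 6 hpf in 0.64% DMSO, kept at 28C. At 120 hpf, brightfield inspection noted any truncated body.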

[9] = Tanguay_ZF_120hpf_TR_legacy: (Legacy) Oregon State University Tanguay Lab 120 Hour Post-fertilization zebrafish Assay for Touch Response (AID 2283667)
Outline: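 Binary touch-response call at 120 hpf, analysed as gain of signal versus DMSO baseline. Wild-type 5D larvae, static exposure at 28C, 0.64% DMSO final; 5uM trimethyltin chloride as positive control.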

[10] = STM_H9_OrnithineISnorm_perc: Stemina devTOX quickPredict H9 human embryonic stem cell (hESC)-based Assay for Ornithine (ORN) Metabolite Biomarker, Normalized (AID 2283712; active = hit-call score of the fitted dose curve at least 0.9, where 1 is the maximum; inactive = score below 0.9;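 note: ornithine released into spent medium during last day measured by mass spectrometry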)
Outline: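 Ornithine in spent medium from the last 24 h of a 72 h exposure, deproteinised and quantified by UPLC-HRMS against an isotope-labelled internal standard, expressed relative to 0.1% DMSO. Pluripotent H9 cells; compound refreshed every 24 h.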

[11] = Tanguay_ZF_120hpf_SWIM_legacy: (Legacy) Oregon State University Tanguay Lab 120 Hour Post-fertilization zebrafish Assay for Swim Bladder Malformation (AID 2283654);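 note: swim bladder malformation in each larva scored yes or no under brightfield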
Outline: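 Tropical 5D embryos dechorionated at 4 hpf; 1 embryo/well from 6 hpf; static, sealed, dark exposure at 28C until 120 hpf; final DMSO 0.64%; 5uM trimethyltin chloride positive control; swim bladder defect recorded yes/no; dead embryos not scored.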

[12] = Tanguay_ZF_120hpf_NC_legacy: (Legacy) Oregon State University Tanguay Lab 120 Hour Post-fertilization zebrafish Assay for Notochord and Tail Malformation (AID 2283656)
Outline: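 Binary scoring of notochord distortion by brightfield microscopy; embryos dying were not scored. Wild-type Tropical 5D embryos, chorion removed, exposed singly and statically from 6 to 120 hpf, 28C, sealed, 0.64% DMSO.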

[13] = CCTE_Padilla_ZF_144hpf_TERATOSCORE: (Legacy) CCTE's 144 Hour Post-fertilization zebrafish Assay Teratoscore, Padilla Lab (AID 2283679; active = hit-call score of the fitted dose curve at least 0.9, where 1 is the maximum; inactive = score below 0.9;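 for AC50: zebrafish embryos with chorions exposed by immersion from 6-8 hpf to 5 dpf with daily renewal; teratogenicity score from eye scoring of death hatching and malformations at 144 hpf; higher score means more developmental defects relative to DMSO baseline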)
Outline: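 Larvae scored by eye at 144 hpf for death, hatching and malformations after a day in clean Hanks'. Before that, daily-renewed exposure at 80 uM (0.4% DMSO, 26C) from roughly 6-8 hpf through 5 dpf, 4 embryos per chemical.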

[14] = read-out: kallikrein-3 (KLK3), KLK3 (gene 354); assay: LTEA_HepaRG_KLK3: Life Technologies and Expression Analysis (LTEA) Assay for kallikrein-3 (KLK3) using HepaRG (AID 2283652; active = hit-call score of the fitted dose curve at least 0.9, where 1 is the maximum; inactive = score below 0.9); details: mRNA level, 48 h; actives raise or lower the signal
Outline: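 KLK3 transcript levels were measured by TaqMan qRT-PCR with normalisation to three housekeeping genes. HepaRG cultures received chemicals for 48 h at up to 100 uM (half-log, 8 points, 0.5% DMSO vehicle), fitted in both directions against DMSO.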

[15] = read-out: solute carrier (SLC22A6), SLC22A6 (gene 9356); assay: LTEA_HepaRG_SLC22A6: Life Technologies and Expression Analysis (LTEA) Assay for solute carrier (SLC22A6) using HepaRG (AID 2283653; active = hit-call score of the fitted dose curve at least 0.9, where 1 is the maximum; inactive = score below 0.9); details: mRNA level, 48 h; actives raise or lower the signal
Outline: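 Gene-expression endpoint in HepaRG hepatic cells: duplicate 8-point concentration-response, highest 100 uM, 48 h treatment in serum-free medium with 0.5% DMSO. SLC22A6 expression measured by qRT-PCR, normalised to ACTB/GAPDH/POLR2A.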

[16] = read-out: solute carrier (SLC10A1), SLC10A1 (gene 6554); assay: LTEA_HepaRG_SLC10A1: Life Technologies and Expression Analysis (LTEA) Assay for solute carrier (SLC10A1) using HepaRG (AID 2283657; active = hit-call score of the fitted dose curve at least 0.9, where 1 is the maximum; inactive = score below 0.9); details: mRNA level, 48 h; actives raise or lower the signal
Outline: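 HepaRG, 48 h exposure, 8-pt half-log curve from 100 uM in 0.5% DMSO, duplicates. Read-out: TaqMan qRT-PCR of SLC10A1 mRNA, normalized to three housekeeping genes. Gain/loss fit vs DMSO baseline.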

[17] = read-out: matrix metalloproteinase-1 (MMP1), MMP1 (gene 4312); assay: LTEA_HepaRG_MMP1: Life Technologies and Expression Analysis (LTEA) Assay for matrix metalloproteinase-1 (MMP1) using HepaRG (AID 2283658; active = hit-call score of the fitted dose curve at least 0.9, where 1 is the maximum; inactive = score below 0.9); details: mRNA level, 48 h; actives raise or lower the signal
Outline: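 In this screen, human liver HepaRG cultures receive each chemical in duplicate for 48 h (top 100 uM, 0.5% DMSO). MMP1 expression is then quantified by TaqMan qRT-PCR with ACTB/GAPDH/POLR2A normalization.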

[18] = read-out: Cytochrome P450 (CYP24A1_1), CYP24A1 (gene 1591); assay: LTEA_HepaRG_CYP24A1_1: Life Technologies and Expression Analysis (LTEA) Assay for Cytochrome P450 (CYP24A1_1) using HepaRG (AID 2283671; active = hit-call score of the fitted dose curve at least 0.9, where 1 is the maximum; inactive = score below 0.9); details: mRNA level, 48 h; actives raise or lower the signal
Outline: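 Readout is CYP24A1 transcript level by qRT-PCR, normalized to three housekeeping genes, with gain or loss of signal fitted against 0.5% DMSO. Human HepaRG cells received compound for 48 h at up to 100 uM.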

[19] = system: Thyroperoxidase (TPO), gene 54314; assay: CCTE_Simmons_AUR_rTPO: CCTE's Amplex UltraRed Assay for Thyroperoxidase (TPO) Inhibition, Simmons Lab (AID 2283662);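 for AC50: potency for loss of signal meaning inhibition of peroxidase activity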
Outline: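 Cell-free peroxidase activity assay using rat thyroid gland microsomes with excess H2O2 (300 uM) and 25 uM Amplex UltraRed. Compounds tested from 5 nM to 87.5 uM; fluorescence measured after 30 min at 37C, analysed relative to DMSO baseline.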

[20] = CCTE_Simmons_CellTiterGLO_HEK293T: Viability Assessment in CCTE's Assays for Thyroperoxidase (TPO) Inhibition, Simmons Lab (AID 2283665);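 for AC50: cells exposed to compound for 24 h before readout; actives reduce ATP signal below DMSO vehicle meaning cytotoxicity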
Outline: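 Luciferase-coupled ATP content after 24 h exposure gives viability; 8-point series from 5 nM to 87.5 uM final in 0.5% DMSO. Human HEK293T cells, 1% FBS medium, three biological replicates, dichlone positive control.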

Measured: AC50

O=C1NC(=O)C(c2ccccc2)(c2ccccc2)N1
inactive: [1] | [2] | [3] | [4] | [5] | [6] | [7] | [8] | [9] | [10]

c1ccc2occc2c1
inactive: [1] | [2] | [3] | [4] | [5] | [6] | [7] | [11] | [12] | [9]

CO[C@@H]1COCC[C@@H]1N[C@@H]1CC[C@@](C(=O)N2CCc3ncc(C(F)(F)F)cc3C2)(C(C)C)C1
inactive: [1] | [2] | [3] | [4] | [5] | [6] | [7] | [8] | [9]

O=C(N[C@@H](c1ccccc1)[C@@H]1CCCCN1)c1cccc(C(F)(F)F)c1Cl
inactive: [1] | [2] | [3] | [4] | [5] | [6] | [7] | [9]
active: [13] 20.3 µM

CCCCCCC(CCCCCCCCCCC(=O)OCC(COC(C)=O)OC(C)=O)OC(C)=O (stereo not given)
active: [13] 7.74 µM
not listed: [7] | [10] | [12] | [19] | [20]
inactive: all other assays above

CN(C)CCCN1c2ccccc2Sc2ccc(Cl)cc21
active: [16] 21 µM | [17] 84.9 µM | [13] 6.24 µM | [10] 3.51 µM
not listed: [7] | [8] | [12] | [19] | [20]
inactive: all other assays above

CCCCCCCCCCCCCCOS(=O)(=O)O
inactive: [3]
active: [1] 27.7 µM | [2] 10.4 µM | [4] 16.8 µM | [5] 46.9 µM | [6] 9.35 µM | [8] 31.3 µM | [19] 43.8 µM | [20] 22.3 µM | [9] 32.6 µM | [13] 15.3 µM

CCCCOC(=O)CCCCC(=O)OCCCC
active: [13] 15.9 µM
inactive: [1] | [2] | [3] | [4] | [5] | [6] | [8] | [12] | [9]

O=C(O)c1cccnc1
inactive: [1] | [2] | [3] | [4] | [7] | [11] | [8] | [12] | [13] | [10]

CCCC(=O)O
inactive: [1] | [2] | [3] | [4] | [5] | [7] | [11] | [12] | [9]

COC(=O)CCCC(=O)OC
active: [13] 62.7 µM
inactive: [1] | [2] | [3] | [4] | [5] | [12] | [9]

Nc1nc(Cl)nc2c1ncn2[C@H]1C[C@H](O)[C@@H](CO)O1
inactive: [1] | [2] | [3] | [4] | [5] | [11] | [8] | [9]
active: [10] 0.35 µM

CC1(C)C(=O)NC(=O)N1CO
inactive: [1] | [2] | [3] | [4] | [6] | [8] | [19] | [20] | [9]

C=CCCCCCCCCCCCC
inactive: [1] | [2] | [3] | [4] | [9] | [13]

O=C(O)CN(CC(=O)O)CC(=O)O
inactive: [1] | [2] | [3] | [4] | [6] | [7] | [11] | [12] | [9] | [13] | [10]

C=CCc1ccc(OC)c(OC)c1
inactive: [1] | [2] | [3] | [4] | [6] | [11] | [12]

OCC(O)CO
inactive: [1] | [2] | [3] | [4] | [5] | [6] | [12] | [9]

NCCOCCOCCN
inactive: [1] | [2] | [3] | [4] | [5] | [7] | [13]

CCCCCCC(C=O)=Cc1ccccc1
inactive: [1] | [2] | [3] | [4] | [6] | [7] | [11] | [12] | [9]
active: [13] 13.9 µM

Cc1ccc(C(C)(C)C)c(O)c1
active: [19] 30 µM | [20] 22.3 µM | [13] 92.9 µM
inactive: [1] | [2] | [3] | [4] | [5] | [6] | [8] | [9] | [10]

CC(C)(C)c1ccccc1
inactive: [1] | [2] | [3] | [4] | [5] | [7] | [11] | [9]

CCCCc1nc2cccnc2n1Cc1ccc(-c2ccccc2-c2nnn[nH]2)cc1
inactive: [1] | [2] | [3] | [4] | [5] | [6] | [7] | [8] | [13]

O=Cc1ccccc1C=O
inactive: [1] | [2] | [3] | [5] | [6] | [7] | [9] | [10]
active: [19] 41.8 µM | [20] 4.91 µM | [13] 1.15 µM

CCOCCOCCO
inactive: [1] | [2] | [3] | [4] | [5] | [6] | [8] | [9]

Cc1c(C)c2c(c(C)c1O)CCC(C)(COc1ccc(CC3SC(=O)NC3=O)cc1)O2 (stereo not given)
active: [19] 1.91 µM | [20] 19 µM | [13] 1.67 µM
not listed: [7] | [10] | [14] | [15] | [16] | [17] | [18]
inactive: all other assays above

COC(=O)[C@H]1[C@H]2C[C@@H]3c4[nH]c5cc(OC)ccc5c4CCN3C[C@H]2C[C@@H](OC(=O)c2cc(OC)c(OC)c(OC)c2)[C@@H]1OC
active: [19] 7.3 µM | [20] 45.3 µM
inactive: [1] | [2] | [3] | [4] | [5] | [8] | [12] | [9] | [10]
